From PubChem BioAssay (Tox21) come the findings set out here.

Records with an inconclusive call do not appear. Values without a mark were called inactive. Calls of active or inactive are those of the source. Unless noted, the call rests on the fitted dose curve; in most records, active means well fitted curve in the direction sought with a large enough effect in the repeat runs; inconclusive means weak or mixed curves; inactive means no such curve, though single readings can be large; an effect the other way counts as inactive or inconclusive.

Test [1] can be described thus: qHTS assay to identify small molecule agonists of the farnesoid-X-receptor (FXR) signaling pathway - cell viability counter screen (AID 743218). Further: nearly all actives have a fitted effect of over 45% in size. Further: potency means the concentration at half of the fitted maximal effect. In short, it runs like this:
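FXR-UAS-bla HEK 293T cells, plated 5 h at 37 C, were exposed to compounds for 16 h at 37 C. CellTiter-Glo was then added to the same wells as the bla readout; luminescence read after 30 min at room temperature.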
For orientation: qHTS replaces the single test concentration by a dilution series.

For test [2], the target named is Bile acid receptor (Homo sapiens) (UniProt Q96RI1). Nature of the test: qHTS assay to identify small molecule agonists of the farnesoid-X-receptor (FXR) signaling pathway (AID 743220; active means well fitted activation curve with a large enough effect in the signal ratio in the repeat runs, not every such curve was filed as active; the % refers to the signal ratio). In short, it runs like this:
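Beta-lactamase reporter under UAS control in GeneBLAzer FXR HEK 293T cells (5000/well) measured with LiveBLAzer FRET substrate after 2 h at room temperature. Compound exposure lasted 16 h at 37C.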

Test [3] deals with Vitamin D3 receptor (Homo sapiens) (UniProt P11473). Nature of the test: qHTS assay to identify small molecule agonists of the vitamin D receptor (VDR) signaling pathway (AID 743222; calls by dose curve). In short, it runs like this: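 VDR-bla cells were plated 4 h at 37C/5% CO2, then exposed to compounds in DMSO for 16 h. After LiveBLAzer B/G FRET substrate addition and 2 h at room temperature, beta-lactamase reporter fluorescence was read.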
Vitamin D3 receptor (Homo sapiens), sequence (P11473 whole entry, looked up): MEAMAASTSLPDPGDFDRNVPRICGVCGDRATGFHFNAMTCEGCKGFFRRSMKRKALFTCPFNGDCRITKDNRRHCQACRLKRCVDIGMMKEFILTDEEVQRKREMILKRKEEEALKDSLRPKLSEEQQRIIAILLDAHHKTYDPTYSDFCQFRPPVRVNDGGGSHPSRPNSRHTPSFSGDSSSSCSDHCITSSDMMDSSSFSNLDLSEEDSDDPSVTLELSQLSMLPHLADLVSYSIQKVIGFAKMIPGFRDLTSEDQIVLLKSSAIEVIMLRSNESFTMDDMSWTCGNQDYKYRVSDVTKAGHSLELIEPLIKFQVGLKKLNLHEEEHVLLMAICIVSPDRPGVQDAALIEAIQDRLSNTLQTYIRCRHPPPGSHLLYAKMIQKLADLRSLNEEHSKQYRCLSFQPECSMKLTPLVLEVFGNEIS

Test [4] is described as follows: qHTS assay to identify small molecule agonists of the endoplasmic reticulum stress response signaling pathway (AID 1159516; active means well fitted activation curve with a large enough effect in the signal ratio in the repeat runs, not every such curve was filed as active; the % refers to the signal ratio). In short, it runs like this: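 CellSensor ESRE-bla HeLa cells, carrying a beta-lactamase reporter driven by the ER stress response element, were plated overnight and exposed to compounds for 5 hr at 37 C. Reporter activity was read as FRET substrate fluorescence after 2 hr at room temperature.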

Test [5] is described as follows: qHTS assay to identify small molecule agonists of the endoplasmic reticulum stress response signaling pathway - cell viability counter screen (AID 1159517; calls by dose curve; further: series mostly up to about 61 µM; nearly all actives have a fitted effect of over 50% in size). In short, it runs like this: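 ESRE-bla HeLa cells, 1,500 per well, seeded overnight then treated with compounds for 5 hr at 37 C. After the beta-lactamase read, viability in the same wells is measured by CellTiter-Glo luminescence after 30 min at room temperature.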

Test [6] in a line: qHTS assay to identify small molecule antagonists of the retinoid-related orphan receptor gamma (ROR-gamma) signaling pathway - cell viability counter screen (AID 1159520). Further: nearly all actives have a fitted effect of over 50% in size. Further: potency means the concentration at half of the fitted maximal effect. In short, it runs like this:
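Tet-on ROR gamma CHO cells were given compounds for 2 hr, then doxycycline hyclate at 1 uM final, and incubated 16 hr at 37 C. Viability was measured as ATP content by CellTiter-Glo luminescence.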

Test [7] is described as follows: qHTS assay to identify small molecule agonists of the AP-1 signaling pathway - cell viability counter screen (AID 1159525; calls by dose curve; further: nearly all actives have a fitted effect of over 55% in size). In short, it runs like this: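 AP-1-bla ME-180 cells in Opti-MEM with 0.5% dialyzed FBS, compound exposure 5 h at 37 C in 15-point titration. Viability read in the same wells as ATP content by CellTiter-Glo luminescence, normalised to tetra-n-octylammonium bromide and DMSO controls.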

Test [8] in a line: qHTS assay to identify small molecule agonists of the AP-1 signaling pathway (AID 1159526; calls by dose curve; further: potency means the concentration at half of the fitted maximal effect).
A short description of test [9]: qHTS assay to identify small molecule antagonists of the peroxisome proliferator-activated receptor delta (PPARd) signaling pathway - cell viability counter screen (AID 743213). Further: nearly all actives have a fitted effect of over 50% in size. Further: potency means the concentration at half of the fitted maximal effect. In short, it runs like this:
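Agonist-stimulated (L165041, 300 nM final) HEK293H PPARd UAS-bla cells are exposed to compounds for 17 h at 37 C, and ATP-based luminescence (CellTiter-Glo) from the same wells reports cytotoxicity.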

The nature of test [10]: qHTS assay to identify small molecule antagonists of the farnesoid-X-receptor (FXR) signaling pathway - cell viability counter screen (AID 743221; active means well fitted cell-killing curve with a large enough effect in the repeat runs, not every such curve was filed as active; further: nearly all actives have a fitted effect of over 50% in size; further: potency means the concentration at half of the fitted maximal effect). In short, it runs like this: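 Here viability was scored by luminescence after CellTiter-Glo addition to wells already read for beta-lactamase. Prior treatment: compound plus CDCA (50 uM final), 16 h, 37 C, HEK 293T FXR-bla cells.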

A short description of test [11]: qHTS assay to identify small molecule antagonists of the vitamin D receptor (VDR) signaling pathway - cell viability counter screen (AID 743225). Further: nearly all actives have a fitted effect of over 50% in size. Further: potency means the concentration at half of the fitted maximal effect. In short, it runs like this:
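Compounds were pinned onto VDR-bla HEK 293T cells together with 1-alpha,25-dihydroxyvitamin D3 at 3 nM final. After 16 h at 37C and 5% CO2 plus the reporter readout, cell viability was measured by CellTiter-Glo luminescence (30 min, room temperature).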

The target of test [12] is Nuclear receptor ROR-gamma (Homo sapiens) (UniProt P51449). Nature of the test: qHTS assay to identify small molecule antagonists of the retinoid-related orphan receptor gamma (ROR-gamma) signaling pathway (AID 1159521; further: nearly all actives have a fitted effect of over 50% in size; further: potency means the concentration at half of the fitted maximal effect). In short, it runs like this: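 Test compounds were applied to Tet-on RORγ CHO cells 2 h ahead of doxycycline hyclate (1 uM final). Luciferase reporter activity was quantified by luminescence after 16 h at 37 C and 5% CO2.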

Test [13] is described as follows: qHTS assay to identify small molecule agonists of the RXR signaling pathway - cell viability counter screen (AID 1159529). Further: nearly all actives have a fitted effect of over 50% in size. Further: potency means the concentration at half of the fitted maximal effect. In short, it runs like this:
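Compounds dissolved in DMSO were pinned onto HEK 293T cells carrying a beta-lactamase reporter under RXR-alpha control and incubated 16 hr. Cytotoxicity was then quantified by CellTiter-Glo luminescence.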

A short description of test [14]: qHTS assay to identify small molecule agonists of the peroxisome proliferator-activated receptor delta (PPARd) signaling pathway - cell viability counter screen (AID 743211). Further: nearly all actives have a fitted effect of over 55% in size. In short, it runs like this: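 In the same wells used for beta-lactamase reporter measurement, cytotoxicity is scored by CellTiter-Glo. HEK293H PPARd-bla cells receive compound for 17 h at 37C following a 5 h settling period.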

For test [15], the target named is Peroxisome proliferator-activated receptor delta (Homo sapiens) (UniProt Q03181). The test can be described thus: qHTS assay to identify small molecule agonists of the peroxisome proliferator-activated receptor delta (PPARd) signaling pathway (AID 743212; calls by dose curve). In short, it runs like this:
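GeneBLAzer UAS-bla HEK293H cells carrying a PPARδ construct were exposed to compounds at 37 °C. Beta-lactamase activity was read by FRET fluorescence after 2 h at room temperature with LiveBLAzer B/G substrate.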

The target of test [16] is Vitamin D3 receptor (Homo sapiens) (UniProt P11473). The test can be described thus: qHTS assay to identify small molecule antagonists of the vitamin D receptor (VDR) signaling pathway (AID 743223; active means well fitted inhibition curve with a large enough effect in the signal ratio in the repeat runs, not every such curve was filed as active; the % refers to the signal ratio). In short, it runs like this:
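Inhibition of agonist-driven VDR signalling is scored in VDR-bla cells: 3 nM final 1alpha,25-dihydroxyvitamin D3 plus compound, 16 h at 37C, then beta-lactamase detection by FRET substrate fluorescence after 2 h.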

Test [17] in a line: qHTS assay to identify small molecule agonists of the vitamin D receptor (VDR) signaling pathway - cell viability counter screen (AID 743224). Further: nearly all actives have a fitted effect of over 50% in size. Further: potency means the concentration at half of the fitted maximal effect. In short, it runs like this:
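VDR-bla cells were preincubated 4 h at 37C/5% CO2, then exposed to compounds for 16 h. After the 2 h room-temperature bla FRET read, CellTiter-Glo was added to the same wells and luminescence read after 30 min.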

Test [18] concerns the target Retinoic acid receptor RXR-alpha (Homo sapiens) (UniProt P19793). The test can be described thus: qHTS assay to identify small molecule agonists of the RXR signaling pathway (AID 1159527; calls by dose curve; further: nearly all actives have a fitted effect of over 35% in size). In short, it runs like this:
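Using 9-cis retinoic acid as the reference agonist, chemicals were tested in HEK 293T cells […] for 16 hr; substrate loading lasted 2 hr at room temperature.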

For test [19], the target named is Peroxisome proliferator-activated receptor delta (Homo sapiens) (UniProt Q03181). Nature of the test: qHTS assay to identify small molecule antagonists of the peroxisome proliferator-activated receptor delta (PPARd) signaling pathway (AID 743215; active means well fitted inhibition curve with a large enough effect in the signal ratio in the repeat runs, not every such curve was filed as active; the % refers to the signal ratio; further: series mostly up to about 62 µM). In short, it runs like this:
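PPARd UAS-bla HEK293H cells were pre-incubated 5 h at 37 C, then given test compounds in DMSO plus agonist L165041 (300 nM final). After 17 h at 37 C, beta-lactamase FRET substrate was added; fluorescence read after 2 h at room temperature.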

The target in test [20] is Bile acid receptor (Homo sapiens) (UniProt Q96RI1). The test can be described thus: qHTS assay to identify small molecule antagonists of the farnesoid-X-receptor (FXR) signaling pathway (AID 743217; active means well fitted inhibition curve with a large enough effect in the signal ratio in the repeat runs, not every such curve was filed as active; the % refers to the signal ratio). In short, it runs like this:
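FXR-UAS-bla HEK 293T cells pre-incubated 5 h at 37 °C, then exposed to compounds with chenodeoxycholic acid (50 uM final) for 16 h at 37 °C. Beta-lactamase reporter read by LiveBLAzer B/G FRET substrate fluorescence after 2 h at room temperature.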

Retinoic acid receptor RXR-alpha (Homo sapiens), sequence (P19793 whole entry, looked up): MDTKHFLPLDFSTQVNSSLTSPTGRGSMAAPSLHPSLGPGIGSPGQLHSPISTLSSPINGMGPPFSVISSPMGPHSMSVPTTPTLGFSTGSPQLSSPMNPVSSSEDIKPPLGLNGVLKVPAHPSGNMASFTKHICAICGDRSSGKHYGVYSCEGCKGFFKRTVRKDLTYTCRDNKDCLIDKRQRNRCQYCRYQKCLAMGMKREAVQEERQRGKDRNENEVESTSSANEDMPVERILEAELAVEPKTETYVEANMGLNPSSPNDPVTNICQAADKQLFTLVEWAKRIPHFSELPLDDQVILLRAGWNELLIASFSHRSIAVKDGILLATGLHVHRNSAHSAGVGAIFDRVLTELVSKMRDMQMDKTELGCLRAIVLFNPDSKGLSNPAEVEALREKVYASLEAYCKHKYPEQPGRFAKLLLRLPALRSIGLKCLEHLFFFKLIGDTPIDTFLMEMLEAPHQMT
Peroxisome proliferator-activated receptor delta (Homo sapiens), sequence (Q03181 whole entry, looked up): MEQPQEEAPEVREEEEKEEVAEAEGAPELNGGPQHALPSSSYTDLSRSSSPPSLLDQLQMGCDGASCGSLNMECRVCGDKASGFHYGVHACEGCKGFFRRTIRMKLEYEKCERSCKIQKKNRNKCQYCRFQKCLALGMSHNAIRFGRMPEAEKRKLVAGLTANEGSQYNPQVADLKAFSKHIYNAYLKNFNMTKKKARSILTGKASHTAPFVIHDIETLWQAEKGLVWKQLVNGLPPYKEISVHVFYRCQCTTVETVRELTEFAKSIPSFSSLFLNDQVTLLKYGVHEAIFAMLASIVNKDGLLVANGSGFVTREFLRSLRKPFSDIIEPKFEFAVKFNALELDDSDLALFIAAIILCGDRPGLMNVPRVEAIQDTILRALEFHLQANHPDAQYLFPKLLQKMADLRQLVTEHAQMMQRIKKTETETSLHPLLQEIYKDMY
Bile acid receptor (Homo sapiens), sequence (Q96RI1 whole entry, looked up): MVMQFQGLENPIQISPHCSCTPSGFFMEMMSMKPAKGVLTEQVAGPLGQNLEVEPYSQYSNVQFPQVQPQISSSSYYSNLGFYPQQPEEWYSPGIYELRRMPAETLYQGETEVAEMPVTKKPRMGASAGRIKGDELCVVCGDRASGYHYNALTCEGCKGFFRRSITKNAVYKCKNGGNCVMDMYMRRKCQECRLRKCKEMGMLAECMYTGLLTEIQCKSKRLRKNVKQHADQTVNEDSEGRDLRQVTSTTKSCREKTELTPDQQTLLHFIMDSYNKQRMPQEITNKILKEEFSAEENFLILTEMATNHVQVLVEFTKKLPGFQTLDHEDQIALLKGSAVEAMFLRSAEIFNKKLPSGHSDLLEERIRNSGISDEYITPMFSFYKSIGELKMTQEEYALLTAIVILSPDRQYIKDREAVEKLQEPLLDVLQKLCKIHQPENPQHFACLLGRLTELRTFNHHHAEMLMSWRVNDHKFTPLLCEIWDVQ

Consider `CN(C)CCCN1c2ccccc2Sc2ccc(C(F)(F)F)cc21`, for which the figures for the Potency in [1] and in test [8] were 11.9 µM (active) and 16.9 µM (active), respectively. The Potency entry in test [2], in [3], in test [4], in test [5], in test [6] and in test [7] was “inactive” each time.
For `NC1(c2ccc(-c3nc4ccn5c(=O)[nH]nc5c4cc3-c3ccccc3)cc2)CCC1`, the Potency is 15 µM (active) in test [9]; 26.6 µM (active) in [1]; 33.5 µM (active) in [10]; 21.3 µM (active) in test [11]; 29.8 µM (active) in test [6]; 0.596 µM (active) in test [12]. Moreover, the Potency in test [13] was 21.3 µM (active). Further, the Potency entry in test [4] and in test [5] was “inactive” throughout.
Regarding `O=S(=O)(O)CCCN1CCOCC1`, the Potency entry in [14], in [9], in test [1], in test [10], in test [3] and in test [16] was “inactive” throughout. The Potency result in test [17], in test [11], in test [4], in test [5], in test [6] and in [7] was “inactive” throughout. The Potency result in [8], in test [18] and in [13] was “inactive” in each case. Besides, in test [15], the outcome was inactive.
As to `Cc1cn[nH]c1`, the Potency result in [14], in test [9], in [19], in test [1], in test [10] and in test [17] was “inactive” throughout. Further, the Potency result in test [4], in [5], in test [6], in [7], in test [8] and in test [18] was “inactive” in each case. Moreover, the Potency entry in test [13] is “inactive”. For the same compound, the result in test [15] was inactive.
With `C/C=C/C=N/NC(=O)c1ccncc1`, the result in test [15] was inactive. Also, the Potency result in test [9], in [1], in test [10], in [16], in test [11] and in [4] was “inactive” in each case. The Potency result in test [5], in test [6], in test [12], in test [7] and in test [13] was “inactive” in each case.
In the case of `c1cc2c3c(c1)ccc1cccc(c13)C2`, the compound was classed as inactive in [15]. Besides, the Potency entry in [9], in test [19], in test [10], in test [3], in test [4] and in test [5] was “inactive” throughout. The Potency result in test [6], in test [12] and in test [7] was “inactive” each time. For the same compound, the Potency in test [17] is 56.1 µM (active).
For `CCCCNc1c(C(=O)OCC)c(C)nc2c1cnn2CC`, in test [15], the call was inactive. For the same compound, the Potency result in test [9], in test [19], in test [1], in test [10], in test [3] and in [17] was “inactive” throughout. Moreover, the Potency result in test [11], in [4], in test [5], in test [6], in [12] and in test [7] was “inactive” in each case. In addition, the Potency entry in test [8] and in test [13] was “inactive” throughout.
In the case of `C=CC(C)(CCC=C(C)C)OC(=O)/C=C/c1ccccc1` (stereo unspecified), the Potency result in [14], in [20], in test [1], in test [2], in test [10] and in test [16] was “inactive” in each case. Moreover, the Potency result in test [4], in test [5], in test [6], in [12] and in test [7] was “inactive” throughout. For the same compound, the result in [15] was inactive. For the same compound, the Potency in test [17] was 38.9 µM (active).
Consider `O=C(c1ccccc1)c1cc(Cl)ccc1O`, for which the Potency entry in test [9], in [20], in test [1], in test [2], in [10] and in [3] was “inactive” throughout. The Potency result in test [17], in test [11], in [4], in test [5], in test [6] and in test [12] was “inactive” throughout. For the same compound, the Potency result in [18] was “inactive”.
